Records with an inconclusive call do not appear. Active and inactive are the calls of the source. Calls come from the whole dose curve; as a rule, active = well fitted inhibition curve with a large enough effect; inconclusive = small, poorly fitted or top-dose-only effect; inactive = flat fitted curve, though single readings scatter. Bridge positions count the residues as written; N and C are the ends. Peptide text beside a SMILES is read from it.
Target: Luciferin 4-monooxygenase (Photinus pyralis) (UniProt P08659)
Sequence (P08659 whole entry, looked up): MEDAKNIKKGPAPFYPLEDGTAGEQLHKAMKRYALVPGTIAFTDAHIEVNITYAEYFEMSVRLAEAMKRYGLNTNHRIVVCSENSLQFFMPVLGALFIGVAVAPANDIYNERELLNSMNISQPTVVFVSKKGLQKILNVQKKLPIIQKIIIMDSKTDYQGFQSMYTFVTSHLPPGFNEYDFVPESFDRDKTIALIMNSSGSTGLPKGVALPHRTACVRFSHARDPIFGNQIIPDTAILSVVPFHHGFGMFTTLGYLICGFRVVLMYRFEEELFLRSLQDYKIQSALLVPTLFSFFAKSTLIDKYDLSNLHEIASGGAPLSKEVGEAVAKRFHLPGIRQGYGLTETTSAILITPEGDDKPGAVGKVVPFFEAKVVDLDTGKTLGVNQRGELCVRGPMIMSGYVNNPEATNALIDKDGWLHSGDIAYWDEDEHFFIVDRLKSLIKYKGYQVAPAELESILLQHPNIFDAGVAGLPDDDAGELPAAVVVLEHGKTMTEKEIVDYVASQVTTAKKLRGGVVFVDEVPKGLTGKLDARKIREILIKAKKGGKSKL
Assay: Biochemical firefly luciferase enzyme assay for NPC (AID 624030);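 note: purified P. pyralis luciferase at 10 nM with luciferin and ATP substrate; 0% = DMSO and -100% = full luciferase inhibition by PTC124 control; nearly all actives have a fitted effect of over 70% in size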
Conditions: purified P. pyralis luciferase, luminescence, 5 min; series mostly up to 58.6 µM; activity change, negative = inhibition: at the top concentration
Method in brief: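 Counter-screen for direct inhibition of the luciferase enzyme by approved-drug library compounds, run at 10 nM enzyme in 50 mM Tris acetate (final). Luminescence was read within 5 min of enzyme-buffer addition and normalized to PTC124 versus DMSO (0%).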

Activity change, negative = inhibition, inactive:
CC(=O)OCC(=O)C1(O)CCC2C3CCC4=CC(=O)CCC4(C)C3(F)C(O)CC21C (stereo unspecified) -3.24%, COc1cc2c(c(OC)c1OC)-c1c(cc3c(c1OC)OCO3)CC(C)C(C)(O)C2 (stereo unspecified) -6%, Cc1c(C)c2c(c(C)c1OC(=O)CCC(=O)OCCO)CC[C@](C)(CCC[C@H](C)CCC[C@H](C)CCCC(C)C)O2 4.26%, CCCCCCCCCCCCCCCC(=O)O[C@@H]1CC(C)=C(\C=C/C(C)=C\C=C/C(C)=C\C=C\C=C(C)\C=C\C=C(C)\C=C\C2=C(C)C[C@@H](OC(=O)CCCCCCCCCCCCCCC)CC2(C)C)C(C)(C)C1 -3.65%, CC(=O)NC(CCC(N)=O)C(=O)O (stereo unspecified) -2.92%, COCC1=C(C(=O)OC(C)OC(=O)OC(C)C)N2C(=O)C(NC(=O)/C(=N/OC)c3csc(N)n3)[C@H]2SC1 (stereo partly specified) -5.44%, NCCCCC(NC(=O)C1CCCN1C(=O)C1CSSCC(N)C(=O)NC(Cc2ccccc2)C(=O)NC(Cc2ccccc2)C(=O)NC(CCC(N)=O)C(=O)NC(CC(N)=O)C(=O)N1)C(=O)NCC(N)=O (stereo unspecified) (H-CFFQNCPKG-NH2; disulfide 1-6; configuration not given here) 0.329%, COc1ccc(CCNC[C@H](O)COc2cccc(C)c2)cc1OC -1.54%, CC#CCC(C)[C@H](O)/C=C/C1[C@H](O)C[C@@H]2C/C(=C\CCCC(=O)O)C[C@H]12 (stereo partly specified) 0.3%, CC(=O)OC1CCC2(C)C(=CCC3C2CCC2(C)C(C(C)=O)CCC32)C1 (stereo unspecified) 0.644%, C[N+]1(C)CCN(C[C@@](O)(c2ccccc2)C2CCCCC2)CC1 -1.92%, OCC1(O)OC[C@@H](O)[C@H](O)[C@@H]1O (stereo partly specified) -0.233%, COc1cc([C@@H]2c3cc4c(cc3[C@@H](O[C@@H]3O[C@H]5CO[C@H](C)O[C@H]5[C@H](O)[C@@H]3O)[C@H]3COC(=O)[C@H]23)OCO4)cc(OC)c1OP(=O)(O)O -0.911%, CC(=O)OCC(=O)C1(O)CCC2C3CCC4=CC(=O)CCC4(C)C3C(O)CC21C (stereo unspecified) -5.54%, CCN1CCN(C(=O)N[C@H](C(=O)N[C@@H]2C(=O)N3[C@@H](C(=O)O)C(C)(C)S[C@@H]23)c2ccccc2)C(=O)C1=O -6.63%, C#C[C@@]1(OC(C)=O)CC[C@H]2[C@@H]3CCC4=CC(=O)CC[C@@H]4[C@H]3CC[C@@]21C 0.854%, O=C1O[C@H]2[C@@H](OC(O)[C@@H]2O)[C@H]1O (stereo partly specified) -3.82%, CC(C)=CCC/C(C)=C\CC/C(C)=C\CC/C(C)=C\CC1=C(C)C(=O)c2ccccc2C1=O -5.07%, O=C1OC2C(O)C(O)OC2C1O (stereo unspecified) -1.14%, COCC1=C(C(=O)OC(C)OC(=O)OC(C)C)N2C(=O)C(NC(=O)/C(=N\OC)c3csc(N)n3)C2SC1 (stereo unspecified) 1.77%, CC(=O)O[C@H]1CC[C@@]2(C)C(=CCC3C2CC[C@]2(C)C(c4cccnc4)=CCC32)C1 (stereo partly specified) 2.55%, CC(=O)C1(O)CCC2C3CC(C)C4=CC(=O)CCC4(C)C3CCC21C (stereo unspecified) -1.35%, C/C=C1\NC(=O)[C@H]2CSSCC/C=C\[C@H](CC(=O)N[C@H](C(C)C)C(=O)N2)OC(=O)C(C(C)C)NC1=O (stereo partly specified) -3.53%, C/C=C(/CC[C@@H](C)[C@H]1CCC2C3=CC[C@H]4[C@H](C)[C@@H](O)CC[C@]4(C)C3CC[C@@]21C)C(C)C (stereo partly specified) 0.561%, CO[C@H]1C[C@@H](O[C@@H]2[C@@H](C)O[C@@H](O[C@@H]3/C(C)=C/CC4C[C@@H](C[C@]5(C=C[C@@H](C)[C@H](C6CCCCC6)O5)O4)OC(=O)[C@@H]4C=C(C)[C@@H](O)[C@H]5OC/C(=C\C=C\[C@@H]3C)[C@]54O)C[C@H]2OC)O[C@@H](C)[C@@H]1O -0.99%, O=C(CO)NCCCOc1cccc(CN2CCCCC2)c1 1.63%, CCCC(=O)O[C@]1(C(=O)COC(=O)CC)[C@@H](C)C[C@H]2[C@@H]3CCC4=CC(=O)C=C[C@@]4(C)[C@@]3(F)[C@H](O)C[C@@]21C -3.09%, CC/C(O)=N/S(=O)(=O)c1ccc(-c2c(-c3ccccc3)noc2C)cc1 -3.47%, CC/C=C(/C(=O)N[C@@H]1C(=O)N2C(C(=O)OCOC(=O)C(C)(C)C)=C(COC(N)=O)CS[C@H]12)c1csc(N)n1 -3.85%, CCCCC/C=C/C/C=C/CCCCCCCC(=O)NC(C)c1ccccc1 (stereo unspecified) -0.61%

Potency, inactive:
NCCCCC(NC(=O)C1CCCN1C(=O)C1CSSCC(N)C(=O)NC(Cc2ccc(O)cc2)C(=O)NC(Cc2ccccc2)C(=O)NC(CCC(N)=O)C(=O)NC(CC(N)=O)C(=O)N1)C(=O)NCC(N)=O (stereo unspecified)
